Screens: PubChem BioAssay, National Center for Advancing Translational Sciences (NCATS)
HttQ103 aggreg – mutant huntingtin aggregation inhibition; PC12 HttQ103-GFP aggregates, Acumen cytometry, 40 h; Potency, µM (titrated, usually from 46.1 µM), usual class: inhibitors; 220,000 tested, 1.1% active; note: nearly all actives have a fitted effect of over 60% in size
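Multiplexed with ATP-based cell death, this channel scores GFP aggregates in PC12 cells expressing inducible HTTex1-Q103-GFP. Induction used 100 nM tebufenozide; compounds were tested in concentration series.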
HTT cytoprotect – Huntington cell model cytoprotection by ATP luminescence; PC12 HTT-Q103 induced, cytoprotection, ATP luminescence, 40 h; Potency, µM (series often up to 56.4 µM), actives largely listed as activators; 230,000 tested, 0.14% active; AID 1471; note: nearly all actives have a fitted effect of over 45% in size
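PC12 cells stably carrying ecdysone-inducible Htt exon 1 (Q103)–GFP were induced with 100 nM tebufenozide (final) alongside library compounds in a dose series. Cytoprotection was scored as retained ATP by ATPlite luminescence.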
GLA spleen mod – inhibits or activates alpha-galactosidase in human spleen homogenate; P06280; human spleen homogenate, 4MU-alpha-Gal fluorescence, 40 min; Potency, µM (doses to about 80 µM), usual class: inhibitors; 240,000 tested, 0.008% active; AID 2107
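Human spleen homogenate (1 ug) was the enzyme source, with 4-methylumbelliferyl-alpha-D-galactopyranoside (1 mM final) in pH 5.0 citrate buffer with 0.01% Tween-20. Compounds were titrated; after 40 min at 37C, NaOH/glycine stop, 4-MU fluorescence read; AC50 from Hill fits.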
ERK EGF inh – inhibitors of EGF-stimulated ERK signaling pathway; HEK293-V1b, EGF-stimulated phospho-ERK AlphaScreen; Potency, µM (doses to about 11.5 µM), actives largely listed as inhibitors; 130,000 tested, 0.41% active; AID 1454; note: nearly all actives have a fitted effect of over 55% in size
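HEK293 cells stably expressing V1b receptor, serum-reduced (1% FBS) overnight, pretreated 30 min with compound, then stimulated 5 min with 25 nM EGF; phospho-ERK detected by AlphaScreen SureFire. AC50 from Hill fits, normalized to DMSO and EGF.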
GLA inh pH 4.5 – blocks human alpha-galactosidase A at pH 4.5 | P06280 | purified enzyme, 4-MU-alpha-Gal fluorescence, pH 4.5 | activity change, negative = inhibition, % at 105 µM | 230,000 tested, under 10 active
ERK pERK EGF – confirmation of ERK pathway inhibitors under EGF stimulation | AID 1725 | HEK293 EGF-stimulated ERK phosphorylation, AlphaScreen | shares compounds with ERK EGF inh | Potency, µM (series often up to 57.5 µM), actives largely listed as inhibitors | 60 tested, 60% active
cRaf kinase inh – c-Raf inhibition, ERK pathway follow-up; shares compounds with ERK EGF inh; c-Raf kinase inhibition, homogeneous biochemical assay; activity change, negative = inhibition, % at 76.9 µM; 70 tested, under 10 active
Target sequence (P04049 whole entry, looked up): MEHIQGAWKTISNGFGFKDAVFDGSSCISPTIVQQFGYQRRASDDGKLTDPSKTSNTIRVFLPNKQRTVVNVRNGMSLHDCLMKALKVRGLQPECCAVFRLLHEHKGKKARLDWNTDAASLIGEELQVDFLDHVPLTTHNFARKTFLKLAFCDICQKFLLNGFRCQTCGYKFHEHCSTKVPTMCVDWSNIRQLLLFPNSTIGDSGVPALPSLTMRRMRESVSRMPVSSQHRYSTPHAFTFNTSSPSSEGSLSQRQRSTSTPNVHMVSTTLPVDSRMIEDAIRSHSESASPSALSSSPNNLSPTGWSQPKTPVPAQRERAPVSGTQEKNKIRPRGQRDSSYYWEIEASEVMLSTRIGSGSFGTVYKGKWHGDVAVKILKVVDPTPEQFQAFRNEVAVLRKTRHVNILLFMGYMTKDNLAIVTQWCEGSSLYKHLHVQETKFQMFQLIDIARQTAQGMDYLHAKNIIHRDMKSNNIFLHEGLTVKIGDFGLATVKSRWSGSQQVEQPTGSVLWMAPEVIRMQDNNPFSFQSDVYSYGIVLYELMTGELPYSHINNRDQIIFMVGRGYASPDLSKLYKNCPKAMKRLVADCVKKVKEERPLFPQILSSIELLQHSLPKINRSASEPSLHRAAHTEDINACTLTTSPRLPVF
MEK1 kinase inh – blocks human MEK1 kinase activity in ERK pathway follow-up. shares compounds with ERK EGF inh. homogeneous MEK kinase activity assay, ERK pathway. Potency, µM (titrated, usually from 76.9 µM), hits mostly inhibitors. 70 tested, under 10 active. AID 1732
Of the large screens only hits and unclear results are named; the others gave an inactive call (follow-up assays come after a bar, where shown). Rows were chosen to be rich in hits. Some 1.2% of all compounds tested hit in one or more screens of this group. Calls come from the whole dose curve; as a rule, active = well fitted curve in the direction sought with a large enough effect; inconclusive = small, poorly fitted or top-dose-only effect, or another doubt; inactive = no such curve, though single readings can be large; an effect the other way counts as inactive or inconclusive.

O=C1c2ccccc2C(=O)c2c1cccc2N1CCCC1	ERK EGF inh 10µM | ERK pERK EGF 16µM | cRaf kinase inh inconclusive | MEK1 kinase inh inconclusive
C[C@H](CCC(=O)NN)[C@@H]1CC[C@@H]2[C@H]3CC[C@H]4C[C@@H](O)CC[C@@]4(C)[C@@H]3CC[C@]21C	none (no result: HttQ103 aggreg, GLA spleen mod, ERK EGF inh, GLA inh pH 4.5)
C=CC[C@@H]1C=C[C@@H](O/N=C(/C)CCC(=O)OC[C@@H]2O[C@H](C#Cc3ccccc3)C=C[C@@H]2Oc2ccc(C)cc2)[C@@H](CO)O1	none (no result: HttQ103 aggreg, ERK EGF inh, GLA inh pH 4.5)
CC1(C)CC[C@]2(C(=O)O)CC[C@@]3(C)C(=CCC4[C@@]5(C)CCC(O)[C@@](C)(CO)C5CC[C@@]43C)C2C1 (some centres undefined)	none (no result: HttQ103 aggreg, HTT cytoprotect)
Cc1nc2ccccc2nc(=O)c1NNc1ccccc1	HttQ103 aggreg inconclusive (no result: ERK EGF inh) | ERK pERK EGF 14µM | cRaf kinase inh inactive | MEK1 kinase inh inactive
Cc1cccc(C(=O)Nc2cc(OCc3cccc(F)c3)c(Cl)cc2Cl)c1	none (no result: ERK EGF inh)
CCCCc1nc2c(c3c1C[C@H](C)OC3)CN(S(=O)(=O)c1ccc(Cl)c3nonc13)CC2	none (no result: HttQ103 aggreg, ERK EGF inh)
CS(=O)(=O)Nc1cccc(-c2ccc3ncnc(Nc4ccc(F)cc4)c3c2)c1	ERK EGF inh 1.1µM (no result: HttQ103 aggreg) | ERK pERK EGF 1.4µM | cRaf kinase inh inactive | MEK1 kinase inh inactive
CC(C)OC(=O)NC(C)(C)COC(=O)Nc1cccc(Cl)c1	none
CS(=O)(=O)Nc1cccc(-c2nc(Nc3ccncc3)c3ccccc3n2)c1	none (no result: HttQ103 aggreg, ERK EGF inh, GLA inh pH 4.5)
Cc1cc(-c2ccccc2)n(-c2cc(N/N=C/c3ccccc3O)ncn2)n1	HttQ103 aggreg 8.9µM, ERK EGF inh 10µM | ERK pERK EGF inconclusive | cRaf kinase inh inactive | MEK1 kinase inh inactive
COc1ccccc1/C=C\C(=O)OC[C@@H]1CCCN2CCCC[C@H]12	none (no result: HttQ103 aggreg)
Nc1ccn([C@@H]2O[C@@H](CO)[C@@H](O)[C@H]2O)c(=O)n1	none (no result: HttQ103 aggreg, GLA spleen mod, ERK EGF inh, GLA inh pH 4.5)
CN[C@H](C)CCC=C(C)C	none (no result: GLA spleen mod, ERK EGF inh, GLA inh pH 4.5)
CS(=O)(=O)CCNCc1nc(-c2ccc3ncnc(Nc4ccc(OCc5cccc(F)c5)c(Cl)c4)c3c2)cs1	ERK EGF inh 1µM (no result: HttQ103 aggreg) | ERK pERK EGF 0.71µM | cRaf kinase inh inactive | MEK1 kinase inh inactive
CC(=O)N1CCC(=NNc2nc3ccccc3s2)CC1	ERK EGF inh inconclusive | ERK pERK EGF inconclusive | cRaf kinase inh inconclusive | MEK1 kinase inh inactive
Cn1nc(-c2ccc(Cl)cc2)nc2c(=O)n(C)c(=O)nc1-2	HttQ103 aggreg inconclusive, ERK EGF inh inconclusive (no result: GLA inh pH 4.5) | ERK pERK EGF inconclusive | cRaf kinase inh inconclusive | MEK1 kinase inh inconclusive
COc1ccc(-c2n(CC(=O)OC3CC(C)CCC3C(C)C)c3ccccc3[n+]2C)cc1 (centres undefined)	ERK EGF inh 1.8µM | ERK pERK EGF inactive | cRaf kinase inh inactive | MEK1 kinase inh inactive
O=C1c2ccc(O)c(O)c2C(=O)c2c(O)ccc(O)c21	ERK EGF inh 7.9µM (no result: HttQ103 aggreg) | ERK pERK EGF 10µM | cRaf kinase inh inconclusive | MEK1 kinase inh inconclusive
Cc1ccc2nsnc2c1NS(=O)(=O)c1c(C)ccc2nsnc12	none (no result: ERK EGF inh)
Cc1ccc(Nc2ncnc3sc(C)c(C)c23)cc1C	none (no result: ERK EGF inh) | ERK pERK EGF 11µM | cRaf kinase inh inconclusive | MEK1 kinase inh inactive
COc1cc2ncnc(NCc3cccc(Cl)c3)c2cc1OC	HttQ103 aggreg 14µM, ERK EGF inh 0.45µM | ERK pERK EGF 1.8µM | cRaf kinase inh inconclusive | MEK1 kinase inh inactive
COc1cc2ncnc(Nc3ccc(F)c(Cl)c3)c2cc1OCCCN1CCOCC1	none (no result: ERK EGF inh) | cRaf kinase inh inactive | MEK1 kinase inh inactive
CC(/C=C/c1ccccc1)=N\Nc1ccccc1[N+](=O)[O-]	ERK EGF inh 7.9µM | ERK pERK EGF 8.9µM | cRaf kinase inh inactive | MEK1 kinase inh inactive
CSC(N)=NCCC[C@H](N)C(=O)O	none (no result: HttQ103 aggreg, HTT cytoprotect)
